The values below come from ChEMBL document CHEMBL2218924, “A broad activity screen in support of a chemogenomic map for kinase signalling research and drug discovery” (Biochem J, 2013).

The target of experiment [1] is T1, Ephrin type-B receptor 1 (Homo sapiens) (UniProt P54762).
T1 sequence (whole entry): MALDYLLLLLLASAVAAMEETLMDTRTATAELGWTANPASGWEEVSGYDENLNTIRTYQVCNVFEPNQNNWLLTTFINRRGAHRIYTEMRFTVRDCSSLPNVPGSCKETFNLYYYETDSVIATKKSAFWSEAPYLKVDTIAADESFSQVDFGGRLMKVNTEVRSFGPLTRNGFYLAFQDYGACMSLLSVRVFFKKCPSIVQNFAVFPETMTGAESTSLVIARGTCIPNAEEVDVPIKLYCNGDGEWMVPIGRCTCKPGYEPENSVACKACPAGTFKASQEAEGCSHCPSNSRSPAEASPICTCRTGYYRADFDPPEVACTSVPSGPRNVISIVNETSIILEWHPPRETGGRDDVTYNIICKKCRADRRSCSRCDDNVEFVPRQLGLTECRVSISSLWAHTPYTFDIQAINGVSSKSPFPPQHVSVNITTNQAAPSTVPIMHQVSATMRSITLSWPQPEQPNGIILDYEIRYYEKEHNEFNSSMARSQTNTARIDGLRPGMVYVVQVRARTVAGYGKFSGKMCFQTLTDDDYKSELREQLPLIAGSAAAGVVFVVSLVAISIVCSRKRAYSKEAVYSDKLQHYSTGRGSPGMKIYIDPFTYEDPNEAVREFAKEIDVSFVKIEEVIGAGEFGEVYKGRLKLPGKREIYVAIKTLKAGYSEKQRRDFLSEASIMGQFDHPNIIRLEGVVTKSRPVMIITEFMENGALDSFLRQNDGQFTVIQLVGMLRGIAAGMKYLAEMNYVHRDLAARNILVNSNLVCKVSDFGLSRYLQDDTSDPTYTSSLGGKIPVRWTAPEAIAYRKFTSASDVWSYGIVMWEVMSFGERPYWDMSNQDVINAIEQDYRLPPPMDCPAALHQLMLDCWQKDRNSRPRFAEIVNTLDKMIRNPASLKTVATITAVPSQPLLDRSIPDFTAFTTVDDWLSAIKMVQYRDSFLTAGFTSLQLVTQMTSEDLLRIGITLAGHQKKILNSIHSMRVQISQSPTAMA
The settings on record: at 10 µM.

The target of experiment [2] is T2, Ephrin type-B receptor 2 (Homo sapiens) (UniProt P29323).
T2 sequence (whole entry): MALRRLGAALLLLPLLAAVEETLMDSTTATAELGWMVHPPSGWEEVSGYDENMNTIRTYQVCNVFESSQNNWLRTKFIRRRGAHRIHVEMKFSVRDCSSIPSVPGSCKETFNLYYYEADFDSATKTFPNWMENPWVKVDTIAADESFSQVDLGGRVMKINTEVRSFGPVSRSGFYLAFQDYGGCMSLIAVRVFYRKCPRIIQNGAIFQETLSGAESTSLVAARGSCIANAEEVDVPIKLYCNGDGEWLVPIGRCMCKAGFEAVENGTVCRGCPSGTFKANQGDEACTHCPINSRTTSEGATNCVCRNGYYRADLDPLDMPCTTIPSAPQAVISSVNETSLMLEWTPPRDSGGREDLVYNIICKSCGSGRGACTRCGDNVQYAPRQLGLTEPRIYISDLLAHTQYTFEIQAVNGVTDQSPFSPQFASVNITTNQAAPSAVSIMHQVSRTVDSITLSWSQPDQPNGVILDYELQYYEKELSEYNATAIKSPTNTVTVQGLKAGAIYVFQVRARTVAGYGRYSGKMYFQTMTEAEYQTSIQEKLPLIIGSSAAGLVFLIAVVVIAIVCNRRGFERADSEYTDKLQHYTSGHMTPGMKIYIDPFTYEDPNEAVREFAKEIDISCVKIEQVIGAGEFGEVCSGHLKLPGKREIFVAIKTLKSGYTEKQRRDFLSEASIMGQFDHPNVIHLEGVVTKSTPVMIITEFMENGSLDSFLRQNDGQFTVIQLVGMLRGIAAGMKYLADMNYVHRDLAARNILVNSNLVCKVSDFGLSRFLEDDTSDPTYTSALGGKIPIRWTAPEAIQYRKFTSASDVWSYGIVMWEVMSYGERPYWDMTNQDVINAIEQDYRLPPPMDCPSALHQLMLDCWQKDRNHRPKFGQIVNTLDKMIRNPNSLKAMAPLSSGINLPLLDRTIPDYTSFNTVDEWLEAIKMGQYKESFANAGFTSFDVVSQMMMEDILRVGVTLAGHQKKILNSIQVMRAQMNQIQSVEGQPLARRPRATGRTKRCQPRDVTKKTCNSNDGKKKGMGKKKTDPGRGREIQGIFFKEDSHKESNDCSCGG
To be noted: at 1 µM.

The target in experiment [3] is T2, Ephrin type-B receptor 2 (Homo sapiens). The settings on record: at 10 µM.
Experiment [4] has as its target T3, Ephrin type-B receptor 3 (Homo sapiens) (UniProt P54753).
T3 sequence (whole entry): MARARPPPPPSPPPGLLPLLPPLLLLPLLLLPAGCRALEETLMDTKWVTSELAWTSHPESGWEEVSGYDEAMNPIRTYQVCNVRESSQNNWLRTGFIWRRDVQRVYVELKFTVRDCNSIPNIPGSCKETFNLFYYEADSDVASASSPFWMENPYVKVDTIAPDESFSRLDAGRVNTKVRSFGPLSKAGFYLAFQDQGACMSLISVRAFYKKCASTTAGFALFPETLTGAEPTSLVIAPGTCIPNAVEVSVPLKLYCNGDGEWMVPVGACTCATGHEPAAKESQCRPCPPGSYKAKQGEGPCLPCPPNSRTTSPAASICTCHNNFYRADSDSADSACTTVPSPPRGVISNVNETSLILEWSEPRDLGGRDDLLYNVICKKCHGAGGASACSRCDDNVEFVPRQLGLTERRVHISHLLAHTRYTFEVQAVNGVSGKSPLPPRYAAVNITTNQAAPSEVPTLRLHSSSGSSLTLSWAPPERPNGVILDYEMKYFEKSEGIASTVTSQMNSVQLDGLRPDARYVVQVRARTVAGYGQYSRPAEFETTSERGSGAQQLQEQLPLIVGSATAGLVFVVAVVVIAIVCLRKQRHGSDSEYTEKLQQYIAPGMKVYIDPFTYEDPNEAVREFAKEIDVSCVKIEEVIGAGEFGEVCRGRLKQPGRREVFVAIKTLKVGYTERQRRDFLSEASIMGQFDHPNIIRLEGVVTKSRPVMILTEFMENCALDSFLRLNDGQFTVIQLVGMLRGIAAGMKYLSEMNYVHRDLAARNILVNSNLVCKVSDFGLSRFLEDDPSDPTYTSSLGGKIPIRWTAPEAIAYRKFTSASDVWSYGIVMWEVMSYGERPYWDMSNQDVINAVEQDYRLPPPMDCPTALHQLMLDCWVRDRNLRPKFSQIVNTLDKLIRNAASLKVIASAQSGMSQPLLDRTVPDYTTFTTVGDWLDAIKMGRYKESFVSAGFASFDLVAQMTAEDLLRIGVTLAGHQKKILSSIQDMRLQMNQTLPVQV
The settings on record: at 1 µM.

Experiment [5] concerns the target T3, Ephrin type-B receptor 3 (Homo sapiens). The settings on record: at 10 µM.
Experiment [6] concerns the target T4, Ephrin type-B receptor 4 (Homo sapiens) (UniProt P54760).
T4 sequence (whole entry): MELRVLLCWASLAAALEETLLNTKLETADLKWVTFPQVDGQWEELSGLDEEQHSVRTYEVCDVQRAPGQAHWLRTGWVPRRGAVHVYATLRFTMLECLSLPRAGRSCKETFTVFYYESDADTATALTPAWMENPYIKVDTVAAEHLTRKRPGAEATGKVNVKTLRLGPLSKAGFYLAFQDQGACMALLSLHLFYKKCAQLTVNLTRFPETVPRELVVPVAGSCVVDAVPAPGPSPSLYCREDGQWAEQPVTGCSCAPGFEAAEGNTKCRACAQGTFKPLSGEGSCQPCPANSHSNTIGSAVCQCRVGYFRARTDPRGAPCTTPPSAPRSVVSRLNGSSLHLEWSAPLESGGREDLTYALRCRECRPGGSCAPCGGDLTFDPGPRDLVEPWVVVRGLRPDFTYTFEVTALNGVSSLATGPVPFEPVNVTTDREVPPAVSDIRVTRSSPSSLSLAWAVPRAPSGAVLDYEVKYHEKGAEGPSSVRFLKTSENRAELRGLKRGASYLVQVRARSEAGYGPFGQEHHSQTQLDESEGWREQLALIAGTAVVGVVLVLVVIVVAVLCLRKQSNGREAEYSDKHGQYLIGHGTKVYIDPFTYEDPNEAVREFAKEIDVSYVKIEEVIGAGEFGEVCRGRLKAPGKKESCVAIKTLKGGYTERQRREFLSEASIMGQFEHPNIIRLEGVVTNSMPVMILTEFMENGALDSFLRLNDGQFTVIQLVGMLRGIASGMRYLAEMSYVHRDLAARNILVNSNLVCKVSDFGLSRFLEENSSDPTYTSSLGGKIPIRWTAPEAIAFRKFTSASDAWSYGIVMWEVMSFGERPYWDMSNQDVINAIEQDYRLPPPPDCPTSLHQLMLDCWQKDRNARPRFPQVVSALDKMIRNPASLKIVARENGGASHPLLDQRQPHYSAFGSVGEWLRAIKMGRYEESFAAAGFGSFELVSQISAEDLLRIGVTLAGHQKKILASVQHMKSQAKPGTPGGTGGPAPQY
The settings on record: at 1 µM.

Experiment [7] has as its target T4, Ephrin type-B receptor 4 (Homo sapiens). The settings on record: at 10 µM.
Experiment [8] concerns the target Receptor tyrosine-protein kinase erbB-4 (Homo sapiens) (UniProt Q15303). The settings on record: at 1 µM.
Experiment [9] has the same target. To be noted: at 10 µM.
Experiment [10] deals with Focal adhesion kinase 1 (Homo sapiens) (UniProt Q05397). The settings on record: at 1 µM.
Chain of Focal adhesion kinase 1 (Homo sapiens) (Q05397 2-1052 limits assumed): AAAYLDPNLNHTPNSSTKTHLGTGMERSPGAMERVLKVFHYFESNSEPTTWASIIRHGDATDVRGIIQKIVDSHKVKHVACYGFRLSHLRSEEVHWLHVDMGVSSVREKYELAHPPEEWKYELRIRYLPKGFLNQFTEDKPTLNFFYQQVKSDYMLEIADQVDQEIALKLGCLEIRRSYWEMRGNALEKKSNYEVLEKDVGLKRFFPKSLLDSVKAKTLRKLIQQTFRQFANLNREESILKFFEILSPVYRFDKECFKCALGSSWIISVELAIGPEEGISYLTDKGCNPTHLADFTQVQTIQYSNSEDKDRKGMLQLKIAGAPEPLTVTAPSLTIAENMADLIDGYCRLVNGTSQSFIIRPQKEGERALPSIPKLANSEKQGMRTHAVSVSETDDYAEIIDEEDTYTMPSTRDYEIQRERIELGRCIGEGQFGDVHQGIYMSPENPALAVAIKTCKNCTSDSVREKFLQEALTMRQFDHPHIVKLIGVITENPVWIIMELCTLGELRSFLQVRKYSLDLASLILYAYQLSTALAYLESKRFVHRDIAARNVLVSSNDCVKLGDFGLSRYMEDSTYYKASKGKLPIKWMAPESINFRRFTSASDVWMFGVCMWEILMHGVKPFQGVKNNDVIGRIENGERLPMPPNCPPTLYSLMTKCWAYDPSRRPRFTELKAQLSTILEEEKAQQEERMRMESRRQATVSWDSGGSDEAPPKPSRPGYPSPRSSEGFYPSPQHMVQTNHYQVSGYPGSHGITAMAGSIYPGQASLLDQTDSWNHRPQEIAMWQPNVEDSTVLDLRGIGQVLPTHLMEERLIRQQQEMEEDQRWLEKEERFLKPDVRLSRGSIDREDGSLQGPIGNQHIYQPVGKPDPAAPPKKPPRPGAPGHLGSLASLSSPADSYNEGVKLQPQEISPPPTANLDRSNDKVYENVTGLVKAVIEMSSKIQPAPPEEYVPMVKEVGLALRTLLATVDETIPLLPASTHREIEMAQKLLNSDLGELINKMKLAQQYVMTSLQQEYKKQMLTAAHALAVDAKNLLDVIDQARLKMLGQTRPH

Chain of Receptor tyrosine-protein kinase erbB-4 (Homo sapiens) (Q15303 whole entry): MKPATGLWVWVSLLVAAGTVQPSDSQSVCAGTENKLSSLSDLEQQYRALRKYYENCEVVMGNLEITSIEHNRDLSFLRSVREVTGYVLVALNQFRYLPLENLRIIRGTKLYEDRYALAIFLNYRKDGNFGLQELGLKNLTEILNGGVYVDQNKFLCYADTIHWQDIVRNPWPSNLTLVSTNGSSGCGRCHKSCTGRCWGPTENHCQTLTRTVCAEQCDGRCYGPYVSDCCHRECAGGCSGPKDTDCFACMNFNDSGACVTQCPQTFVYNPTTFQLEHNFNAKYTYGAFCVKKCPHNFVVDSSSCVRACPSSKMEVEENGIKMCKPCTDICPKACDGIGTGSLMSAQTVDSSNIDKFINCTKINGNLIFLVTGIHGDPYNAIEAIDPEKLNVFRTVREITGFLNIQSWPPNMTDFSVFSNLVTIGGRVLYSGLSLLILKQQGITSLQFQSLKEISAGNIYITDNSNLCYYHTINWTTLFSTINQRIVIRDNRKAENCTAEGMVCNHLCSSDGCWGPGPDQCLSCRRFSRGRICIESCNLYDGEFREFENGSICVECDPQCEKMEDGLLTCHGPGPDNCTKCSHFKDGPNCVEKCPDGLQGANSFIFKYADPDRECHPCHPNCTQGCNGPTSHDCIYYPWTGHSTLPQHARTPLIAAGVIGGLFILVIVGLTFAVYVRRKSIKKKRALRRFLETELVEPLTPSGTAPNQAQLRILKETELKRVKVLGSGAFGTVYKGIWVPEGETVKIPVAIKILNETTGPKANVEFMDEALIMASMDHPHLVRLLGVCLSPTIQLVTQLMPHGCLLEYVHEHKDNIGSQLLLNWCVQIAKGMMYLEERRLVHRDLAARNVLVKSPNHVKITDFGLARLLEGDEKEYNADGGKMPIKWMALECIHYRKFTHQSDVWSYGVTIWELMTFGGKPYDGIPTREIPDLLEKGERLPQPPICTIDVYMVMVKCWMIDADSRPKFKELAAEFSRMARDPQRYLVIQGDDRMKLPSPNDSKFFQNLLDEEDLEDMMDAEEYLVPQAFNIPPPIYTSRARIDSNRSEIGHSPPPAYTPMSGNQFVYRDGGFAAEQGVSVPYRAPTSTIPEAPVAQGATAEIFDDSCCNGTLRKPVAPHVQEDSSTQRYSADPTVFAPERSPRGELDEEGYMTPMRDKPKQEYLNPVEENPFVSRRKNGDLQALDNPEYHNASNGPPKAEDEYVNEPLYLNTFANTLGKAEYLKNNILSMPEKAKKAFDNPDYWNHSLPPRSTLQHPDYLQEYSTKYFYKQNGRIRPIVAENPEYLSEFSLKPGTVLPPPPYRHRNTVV

The term residual activity denotes the signal under treatment as a percentage of the control signal. Regarding `Cc1nc2cc3nc(-c4cccs4)cnc3cc2n1C`, the residual activity was 91% in experiment [1]; 117% in experiment [2]; 107% in experiment [3]; 107% (inactive) in experiment [4]; 124% in experiment [5]; 108% in experiment [6]. The residual activity in experiment [7] worked out at 119%; in experiment [8], 116%; in experiment [9], 113%; in experiment [10], 80%.
